Test results reported in the supplement of paper PMC10849652.
Targets with a hit are over-represented here; the source holds about 7,900 in all. About 0.6% of all pairs of compound and target were hits. A number with no mark means an inactive call.

Assays:
Experiment in all cases: log2 fold change, soluble protein after heating vs DMSO (PISA); higher = thermal stabilisation; K562 cells, 10 uM, 30 min; active = over 0.2 and 3.5 SD of the protein, either way, in both replicates (recomputed)
erlotinib = compound: C#Cc1cccc(Nc2ncnc3cc(OCCOC)c(OCCOC)cc23)c1 [erlotinib]
Procedure, shortened: (§1)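 K562 cells at 2×10^6 cells/mL were given 10 μM compound for 30 min. Aliquots then went through 3 min of heating across 48°C-58°C, were pooled, and were extracted in PBS with 0.5% NP-40 at 4°C, and the supernatant after 21,000xg for 90 min was quantified by TMTpro 16plex LC-MS/MS with channel sums equalised. Thermal stability relative to control samples, from duplicates, is given as log2 fold change.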

[1] = compound: C/C(=N\NC(=O)C1=CC(=CC=C1)S(=O)(=O)N2CCOCC2)/C3=C(C=CC(=C3)Cl)O
Procedure, shortened: as §1

[2] = compound: C1=CC(=C(C=C1Cl)C2=NC3=NC=CN=C3C(=N2)NC4=CC=NC=C4)F
Procedure, shortened: as §1

[3] = compound: C1=CC(=CC=C1C2=NC3=C(N2)C=C(C=C3)C(=O)N)OC4=CC=C(C=C4)Cl
Procedure, shortened: as §1

[4] = compound: C1=CC2=C(C=CC(=C2)/C=C\3/C(=O)NC(=NCC4=CC=CS4)S3)N=C1
Procedure, shortened: as §1

[5] = compound: C1=CC2=NC=CN=C2C=C1/C=C/3\C(=O)NC(=O)S3
Procedure, shortened: as §1

[6] = compound: C1=CC=C(C=C1)C2=NC(=C(N2)C3=CC=NC=C3)C4=CC(=C(C=C4)Cl)O
Procedure, shortened: as §1

[7] = compound: C1=CC=C2C(=C1)C3=NNC4=CC=CC(=C43)C2=O
Procedure, shortened: as §1

[8] = compound: C1CCN(C1)C(=O)NC2=CC=CC(=C2)NC3=NC=C(C(=N3)NCCC4=CN=CN4)Br
Procedure, shortened: as §1

[9] = compound: C1CN(CCC1(CC2=CC=C(C=C2)Cl)N)C3=NC=NC4=C3C=CN4
Procedure, shortened: as §1

Chain of UniProt Q7Z569 (Q7Z569 whole entry, looked up): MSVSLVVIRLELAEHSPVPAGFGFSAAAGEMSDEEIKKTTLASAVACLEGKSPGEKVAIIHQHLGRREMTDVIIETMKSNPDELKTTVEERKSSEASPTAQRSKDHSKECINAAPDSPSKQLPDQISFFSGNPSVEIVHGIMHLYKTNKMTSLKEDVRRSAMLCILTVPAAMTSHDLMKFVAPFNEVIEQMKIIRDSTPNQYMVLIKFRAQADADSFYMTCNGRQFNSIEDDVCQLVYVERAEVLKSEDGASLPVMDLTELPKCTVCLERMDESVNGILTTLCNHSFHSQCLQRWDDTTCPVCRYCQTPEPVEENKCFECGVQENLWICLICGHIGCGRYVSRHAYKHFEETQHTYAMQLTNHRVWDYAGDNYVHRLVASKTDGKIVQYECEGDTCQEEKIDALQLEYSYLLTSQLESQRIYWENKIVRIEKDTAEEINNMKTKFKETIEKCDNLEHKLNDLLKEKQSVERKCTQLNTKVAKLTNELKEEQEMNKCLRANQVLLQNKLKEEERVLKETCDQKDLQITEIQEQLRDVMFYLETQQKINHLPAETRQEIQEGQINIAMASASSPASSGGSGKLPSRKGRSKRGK
Chain of UniProt Q9UKV3 (Q9UKV3 whole entry, looked up): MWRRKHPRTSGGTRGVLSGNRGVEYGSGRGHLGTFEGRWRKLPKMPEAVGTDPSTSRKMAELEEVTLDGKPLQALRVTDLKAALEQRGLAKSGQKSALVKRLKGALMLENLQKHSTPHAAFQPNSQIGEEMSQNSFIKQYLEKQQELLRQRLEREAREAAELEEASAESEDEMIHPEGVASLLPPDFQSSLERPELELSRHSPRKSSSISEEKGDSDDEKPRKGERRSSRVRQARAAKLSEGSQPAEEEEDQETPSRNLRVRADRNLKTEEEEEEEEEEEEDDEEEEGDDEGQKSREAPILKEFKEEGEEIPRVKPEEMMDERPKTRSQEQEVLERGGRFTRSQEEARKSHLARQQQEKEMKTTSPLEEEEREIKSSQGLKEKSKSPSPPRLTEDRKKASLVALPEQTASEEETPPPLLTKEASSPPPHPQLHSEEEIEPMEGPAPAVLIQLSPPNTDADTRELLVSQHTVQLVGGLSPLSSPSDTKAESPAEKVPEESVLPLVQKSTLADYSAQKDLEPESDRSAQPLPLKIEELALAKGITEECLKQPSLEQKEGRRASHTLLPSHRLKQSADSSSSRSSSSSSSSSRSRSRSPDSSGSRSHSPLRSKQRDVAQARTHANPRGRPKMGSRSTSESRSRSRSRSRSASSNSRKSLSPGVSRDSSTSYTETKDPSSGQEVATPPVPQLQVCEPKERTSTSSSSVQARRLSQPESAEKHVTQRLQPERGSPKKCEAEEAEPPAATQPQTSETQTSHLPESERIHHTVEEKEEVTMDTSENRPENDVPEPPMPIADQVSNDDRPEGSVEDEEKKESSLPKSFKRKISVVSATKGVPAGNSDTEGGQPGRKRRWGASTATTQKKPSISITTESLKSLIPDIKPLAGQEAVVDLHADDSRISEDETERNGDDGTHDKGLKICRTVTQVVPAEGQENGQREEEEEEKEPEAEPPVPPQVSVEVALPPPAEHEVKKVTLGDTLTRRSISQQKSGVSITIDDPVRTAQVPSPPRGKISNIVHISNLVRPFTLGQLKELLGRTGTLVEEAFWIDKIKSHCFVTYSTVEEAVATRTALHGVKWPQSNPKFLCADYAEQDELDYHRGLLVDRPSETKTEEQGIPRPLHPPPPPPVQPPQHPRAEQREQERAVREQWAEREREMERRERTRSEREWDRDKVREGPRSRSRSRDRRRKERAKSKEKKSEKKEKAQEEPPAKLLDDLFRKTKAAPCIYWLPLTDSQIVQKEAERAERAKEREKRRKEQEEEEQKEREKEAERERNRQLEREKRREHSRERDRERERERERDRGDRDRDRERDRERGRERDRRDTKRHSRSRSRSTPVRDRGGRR
Chain of UniProt P78363 (P78363 whole entry, looked up): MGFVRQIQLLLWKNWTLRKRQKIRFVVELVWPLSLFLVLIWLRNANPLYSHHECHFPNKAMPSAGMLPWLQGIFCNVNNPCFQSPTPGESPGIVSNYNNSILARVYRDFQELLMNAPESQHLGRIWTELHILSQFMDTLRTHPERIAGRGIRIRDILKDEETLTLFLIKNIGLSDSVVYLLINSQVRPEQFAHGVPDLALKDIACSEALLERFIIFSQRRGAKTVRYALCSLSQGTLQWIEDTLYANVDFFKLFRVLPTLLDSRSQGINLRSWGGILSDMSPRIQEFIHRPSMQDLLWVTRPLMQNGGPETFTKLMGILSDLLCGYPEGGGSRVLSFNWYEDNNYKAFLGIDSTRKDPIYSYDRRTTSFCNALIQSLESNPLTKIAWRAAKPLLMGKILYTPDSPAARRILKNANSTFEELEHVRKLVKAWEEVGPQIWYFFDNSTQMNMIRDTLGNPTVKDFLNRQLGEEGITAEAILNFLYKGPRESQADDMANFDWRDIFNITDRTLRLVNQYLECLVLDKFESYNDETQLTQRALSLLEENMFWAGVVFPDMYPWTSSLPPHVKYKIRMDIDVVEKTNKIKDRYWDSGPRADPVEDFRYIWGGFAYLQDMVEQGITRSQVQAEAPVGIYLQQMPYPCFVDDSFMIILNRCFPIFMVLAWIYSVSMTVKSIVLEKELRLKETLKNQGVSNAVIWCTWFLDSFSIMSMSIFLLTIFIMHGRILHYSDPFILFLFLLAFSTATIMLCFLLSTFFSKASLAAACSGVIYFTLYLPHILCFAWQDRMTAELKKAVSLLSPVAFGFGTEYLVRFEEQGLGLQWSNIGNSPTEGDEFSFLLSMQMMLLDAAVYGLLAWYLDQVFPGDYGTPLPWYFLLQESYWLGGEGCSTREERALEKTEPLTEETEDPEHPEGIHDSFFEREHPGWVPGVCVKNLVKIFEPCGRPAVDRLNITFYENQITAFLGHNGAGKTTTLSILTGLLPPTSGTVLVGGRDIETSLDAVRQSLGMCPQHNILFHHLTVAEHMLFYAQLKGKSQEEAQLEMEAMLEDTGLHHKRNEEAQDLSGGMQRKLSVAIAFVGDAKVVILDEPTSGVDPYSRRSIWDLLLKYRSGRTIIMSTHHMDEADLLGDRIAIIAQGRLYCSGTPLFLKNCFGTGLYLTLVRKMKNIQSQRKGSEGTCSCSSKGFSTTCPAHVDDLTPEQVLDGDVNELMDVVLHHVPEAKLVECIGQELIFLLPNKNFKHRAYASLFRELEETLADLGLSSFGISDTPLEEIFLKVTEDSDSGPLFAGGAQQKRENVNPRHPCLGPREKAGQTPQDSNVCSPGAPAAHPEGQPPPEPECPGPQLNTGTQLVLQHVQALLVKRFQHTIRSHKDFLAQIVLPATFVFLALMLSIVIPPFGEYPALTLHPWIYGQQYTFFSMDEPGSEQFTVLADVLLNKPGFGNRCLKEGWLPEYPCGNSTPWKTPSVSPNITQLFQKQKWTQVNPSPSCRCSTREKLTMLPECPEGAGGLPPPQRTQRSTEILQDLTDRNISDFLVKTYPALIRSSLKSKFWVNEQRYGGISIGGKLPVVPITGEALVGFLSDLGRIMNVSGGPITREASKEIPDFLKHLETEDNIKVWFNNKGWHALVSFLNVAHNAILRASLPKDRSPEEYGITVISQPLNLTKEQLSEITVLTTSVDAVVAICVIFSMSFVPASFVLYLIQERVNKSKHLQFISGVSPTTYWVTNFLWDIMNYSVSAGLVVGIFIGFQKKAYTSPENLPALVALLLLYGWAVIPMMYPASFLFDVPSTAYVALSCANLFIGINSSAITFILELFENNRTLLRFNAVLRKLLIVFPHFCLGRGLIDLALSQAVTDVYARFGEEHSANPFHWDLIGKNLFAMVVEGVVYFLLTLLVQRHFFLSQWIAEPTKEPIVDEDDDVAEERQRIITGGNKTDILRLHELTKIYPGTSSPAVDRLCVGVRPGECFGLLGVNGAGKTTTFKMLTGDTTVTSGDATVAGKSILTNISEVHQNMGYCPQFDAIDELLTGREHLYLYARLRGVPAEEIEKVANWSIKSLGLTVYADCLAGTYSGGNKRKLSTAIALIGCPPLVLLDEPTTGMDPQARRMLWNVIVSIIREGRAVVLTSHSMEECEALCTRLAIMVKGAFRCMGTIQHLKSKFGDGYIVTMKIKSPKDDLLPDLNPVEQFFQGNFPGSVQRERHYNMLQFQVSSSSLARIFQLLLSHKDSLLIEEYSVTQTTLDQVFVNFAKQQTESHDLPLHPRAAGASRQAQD
Chain of UniProt Q9Y487 (Q9Y487 whole entry, looked up): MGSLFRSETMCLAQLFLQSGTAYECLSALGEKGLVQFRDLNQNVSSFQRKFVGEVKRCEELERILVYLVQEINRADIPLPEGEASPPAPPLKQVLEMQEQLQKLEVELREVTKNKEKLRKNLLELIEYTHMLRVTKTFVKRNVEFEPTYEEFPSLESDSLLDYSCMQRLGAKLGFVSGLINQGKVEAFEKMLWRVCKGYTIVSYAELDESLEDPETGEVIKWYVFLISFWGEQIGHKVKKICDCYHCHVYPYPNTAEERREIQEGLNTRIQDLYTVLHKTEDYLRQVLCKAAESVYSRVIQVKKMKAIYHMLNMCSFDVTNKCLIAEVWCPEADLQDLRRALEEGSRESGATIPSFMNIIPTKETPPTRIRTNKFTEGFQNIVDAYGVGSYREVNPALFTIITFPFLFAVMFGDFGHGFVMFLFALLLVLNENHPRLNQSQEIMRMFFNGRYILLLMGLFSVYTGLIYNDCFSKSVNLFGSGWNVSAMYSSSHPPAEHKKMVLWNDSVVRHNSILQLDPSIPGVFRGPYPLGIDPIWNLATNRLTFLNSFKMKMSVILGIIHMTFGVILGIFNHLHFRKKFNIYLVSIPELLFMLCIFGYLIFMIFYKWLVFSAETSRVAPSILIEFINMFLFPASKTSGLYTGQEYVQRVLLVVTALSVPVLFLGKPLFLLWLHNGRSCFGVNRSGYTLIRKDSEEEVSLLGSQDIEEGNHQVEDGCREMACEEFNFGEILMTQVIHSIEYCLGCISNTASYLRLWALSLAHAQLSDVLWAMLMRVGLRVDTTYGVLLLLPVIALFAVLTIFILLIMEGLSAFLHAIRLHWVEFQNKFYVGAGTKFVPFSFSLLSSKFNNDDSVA

Target	log2 fold change (erlotinib)	log2 fold change [1]	log2 fold change [2]	log2 fold change [3]	log2 fold change [4]	log2 fold change [5]	log2 fold change [6]	log2 fold change [7]	log2 fold change [8]	log2 fold change [9]
AFG1L (UniProt Q8WV93)	0.053	0	0.076	-0.083	0.065	0.041	-0.204	-0.042	0.058	-0.004
BRAP (UniProt Q7Z569)	0.114	0.09	0.022	0.012	0.001	0.032	0.172	-0.023	-0.07	-0.059
AAR2 (UniProt Q9Y312)	0.075	0.089	-0.113	0.057	0.103	0.049	-0.003	-0.137	-0.008	0.043
ASNS (UniProt P08243)	0.006	0.004	0.053	-0.015	0.012	-0.011	0.034	-0.008	0.002	0.02
ARF4 (UniProt P18085)	-0.029	0.033	0.093	-0.007	0.006	-0.016	0.093	0.039	-0.015	-0.021
ATP6AP1 (UniProt Q15904)	-0.009	-0.031	-0.036	0.029	-0.08	-0.022	-0.128	-0.004	0.01	-0.079
ARFRP1 (UniProt Q13795)	-0.018	-0.017	0.096	0.008	0.12	0.048	0.057	0.015	-0.013	0.032
AGRN (UniProt O00468)	0.064	-0.013	-0.039	-0.125	0.071	-0.048	0.366 (active)	0.024	-0.091	0.05
ABCA4 (UniProt P78363)	0.191	-0.367	0.107	-0.151	0.062	-0.073	0.042	0.044	0.033	0.145
ANKRD29 (UniProt Q8N6D5)	0.243	-0.445 (active)	0.083	-0.021	0.223	-0.015	-0.046	0.098	-0.025	0.096
AURKA (UniProt O14965)	0.181	0.018	-0.055	-0.061	-0.08	-0.028	0.028	0.462	0.707 (active)	-0.313
ARL1 (UniProt P40616)	0.049	0.063	0.072	-0.091	0.027	-0.028	0.13	0.084	-0.076	0.055
ARFGAP1 (UniProt Q8N6T3)	-0.017	0.131	0.086	-0.072	-0.017	-0.018	-0.069	0.035	-0.037	0.001
APLP2 (UniProt Q06481)	0.003	0.009	-0.023	-0.034	0.023	0.004	0.044	-0.03	-0.047	-0.002
ARL2BP (UniProt Q9Y2Y0)	-0.048	0.014	0.041	-0.02	0.093	0.104	0.037	-0.047	-0.008	-0.072
ACIN1 (UniProt Q9UKV3)	0.116	-0.1	-0.033	0.006	0.051	0.007	0	-0.012	-0.041	-0.038
ATG9A (UniProt Q7Z3C6)	0.044	0.03	0.057	-0.003	0.047	0.021	0.045	-0.005	-0.026	-0.023
ATP7B (UniProt P35670)	-0.005	0.073	-0.037	0.051	0.119	0.01	0.077	-0.009	-0.075	-0.052
AGPAT1 (UniProt Q99943)	0.04	-0.004	0.008	-0.014	0.013	0.029	-0.015	-0.001	0.001	0.048
ACO2 (UniProt Q99798)	0.049	0.008	0.105	-0.014	0.077	-0.244 (active)	0.036	0.009	0.018	0.015
ARFIP1 (UniProt P53367)	0.217	-0.121	0.087	0.094	0.115	0.62	-0.126	-0.013	0	0.044
ATR (UniProt Q13535)	0.014	-0.011	-0.039	0.018	0.02	0.02	-0.017	0.086	-0.029	0.046
ARGLU1 (UniProt Q9NWB6)	0.016	0.052	-0.183	0.115	-0.38 (active)	0.014	-0.125	-0.235	-0.02	-0.232
ATP6V0A2 (UniProt Q9Y487)	-0.009	0	-0.045	0.031	-0.025	0.031	0.024	0.041	-0.016	0.002
ATP1A4 (UniProt Q13733)	-0.076	0.033	0.183	0.046	-0.051	0.063	-0.003	-0.112	-0.009	-0.015
ATP13A2 (UniProt Q9NQ11)	0.047	0.012	0.011	0.096	0.024	0.099	0.01	-0.042	0.035	0.082
ARMC8 (UniProt Q8IUR7)	-0.079	-0.029	-0.029	0.027	-0.047	0.013	0.051	-0.005	-0.002	-0.027
ALDH6A1 (UniProt Q02252)	0.067	-0.02	0.061	-0.144	0.074	-0.043	0.038	-0.038	-0.03	0.043
ACAD9 (UniProt Q9H845)	-0.002	0.025	0.054	0.015	0.035	0.032	0.026	-0.002	-0.002	0.029
ARPP19 (UniProt P56211)	-0.01	0.003	0.076	-0.032	-0.061	0.041	0.026	0.014	-0.024	-0.018
